From PubChem BioAssay AID687014 (The Scripps Research Institute Molecular Screening Center, 2013) come the findings set out here.

SMILES strings stand for the structures. “And” between values parts separate entries of the source, which are not always exact repeats. Equal values may be shown once. About 6,800 (1.8%) of roughly 370,000 compounds were called active. This is one part of a sample in which actives are shown more often than they occur. Unmarked numbers belong to inactive results.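 The calls were made as follows: active = activation above a cutoff set at the mean of all screened compounds plus 3 SD (cut at about 10% in these data); inactive = the rest.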

The subject of the test is Nuclear hormone receptor DAF-12 (Heterodera glycines), GAL4 fusion. Nature of the test: hgDAF-12 GAL4 fusion reporter activation – cell-based, luminescence, HEK293, UAS-luciferase, primary screen (AID 687014).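 Also: 0% = DMSO wells and 100% = sodium butyrate wells.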 Particulars: HEK293 GAL4-hgDAF12 UAS-luciferase reporter, agonist luminescence; at 6.8 µM; active compounds read high; normalized to butyrate control.
As for `CCOC(=O)c1ccc(CS(=O)c2ccc(Cl)cc2)o1` (stereo not drawn), the activation was -2.05%.

For `Cc1ccc(-c2noc(CNC(=O)c3ccoc3C)n2)cc1`, the activation was -0.34%.

On to `Cc1ccc(NC(=O)c2oc(=O)c3ccccc3c2-c2ccccc2)c(C)c1`, for which the activation was 2.59%.

With `CCOC(=O)[C@]12CCCC3=C1N(CCC3)C(=O)[C@@H](CC(=O)NCc1cccs1)C2`, the activation was 1.07%.

For the molecule `CC(=O)N1C(C)c2ccccc2C(C)(C)CC12CCCCC2` (stereo not drawn), the activation is -2.75%.

On to `Nc1nc2cc(Cl)ccc2n1N`, for which the activation was 0.42%.

As to `O=C(OCc1cc(=O)n2ccsc2n1)C1(c2ccc(Cl)cc2)CC1`, the activation is -1.52%.

Regarding `O=C(c1cc(-c2ccccc2O)on1)N1CCCC1`, the activation is 13.1% (active).

`CC(=O)N1CCCN(C2=Nc3ccccc3Sc3ccccc32)CC1`: the activation was -3.68%.

For the molecule `Cc1cccc(N(CC(=O)Nc2ccc(-c3nc4ccc(C)cc4s3)cc2)S(C)(=O)=O)c1`, the activation is 15% (active).

Turning to `CC(=O)Nc1ccc(NC(=O)c2ccc3c(c2)C(=O)N(c2ccccc2C)C3=O)cc1`, the activation is 0.55%.

As to `CCC1([N+](=O)[O-])COC(c2ccc(C(C)C)cc2)OC1` (stereo not drawn), the activation is 12.9% (active).

As to `CC[C@@H](CCC(=O)N(c1ccccc1)c1ccccc1)C1CC1`, the activation was 0.58%.

As for `O=C(NC1CCC1)c1ccc(C#Cc2cccc(F)c2)c[n+]1[O-]`, the activation was 4.83%.

In the case of `COc1cc(NC(=O)C2CCCN(S(=O)(=O)c3ccc(C(C)(C)C)cc3)C2)cc(OC)c1` (stereo not drawn), the activation was 4.12%.

In the case of `CCCCOc1ccc(-c2nnc(-c3ccco3)o2)cc1`, the activation was 11.3% (active).

Consider `O=C(Nc1nnc(C2CC2)s1)c1ccccn1`, for which the activation was 12.5% (active).

Turning to `CCOc1ccc(OCc2ccc(C(=O)N(C)c3ccccc3)o2)cc1`, the activation is -0.02%.

As for `O=C(NCCc1ccc(F)cc1)c1ccc(S(=O)(=O)N2CCCCC2)cc1`, the activation was -1.32%.

As to `O=C(NN=Cc1ccc2c(c1)CCC2)c1ccccc1O`, the activation is 14.7% (active).

Regarding `C=CC[C@]12C[C@@]3(O[C@H](c4ccc(C(F)(F)F)cc4)N=C3C[C@H](c3ccc(OC)cc3)[C@H]1C)N(C1CCN(Cc3ccccc3)CC1)C2=O`, the activation was 0.9%.

As for `O=c1[nH]c(-c2ccccc2)cn1C1CCN(Cc2ccc(-c3nc4ccc(F)cc4nc3-c3ccccc3)cc2)CC1`, the activation was 2.08%.

As for `Cc1cc(N=Nc2ccc3ccccc3c2)ccc1O`, the activation is 15.6% (active).

`COC(=O)[C@]12C[C@H](CC(=O)NCc3cccc4ccccc34)C(=O)N(CCc3ccc(OC)c(OC)c3)C1=C[C@H](C1CCCC1)O[C@@H]2C`: the activation is -1.01%.

Regarding `Cc1ccc(C(=O)N(Cc2ccccn2)CC2CCCO2)cc1` (stereo not drawn), the activation was -3.33%.

Turning to `CCCCCCCCN1C(=O)[C@@H](CC(=O)NCCCC)C[C@@]2(C(=O)OC)C1=C[C@H](C(C)(C)C)O[C@@H]2C`, the activation was 0.13%.

With `Cc1cc(OC(=O)NCCc2ccc(F)cc2)ccc1F`, the activation is 0.78%.

For the molecule `CCCC[C@H](C(=O)N(CC)c1ccccc1)[C@@H](O)c1ccc2ccccc2c1`, the activation was -1.89%.

With `CCn1c(=O)n2n(c1=O)[C@@]1(C=C3CCCC[C@H]32)N=C(NC(=O)c2ccccc2)N(Cc2ccccc2)[C@H]1Cc1ccccc1`, the activation was -2.77%.

For `COc1cc(C(=O)Nn2c(O)c(C3=c4ccccc4=NC3=O)sc2=S)ccc1O`, the activation was 5.04%.

As to `Cc1ccc(Cn2cc(CN3[C@@H](C)COc4cc(Br)ccc4S3(=O)=O)nn2)cc1`, the activation was -0.49%.

Regarding `c1cnc(N2CCN(c3ccc4ccccc4n3)CC2)nc1`, the activation is 13.8% (active).

Take `Cc1cc(C)cc(NC(=O)N2CCC(N(C)CCC(C)C)CC2)c1`: the activation is 3.99%.

As to `COc1ccc(-n2c(SCC(=O)Nc3ccc4cn[nH]c4c3)nnc2-c2cccnc2)cc1`, the activation is -0.21%.

Consider `COC(=O)c1ccccc1SC1CC(=O)N(c2cccc(C)c2)C1=O` (stereo not drawn), for which the activation was -0.2%.

Regarding `N#Cc1ccsc1NC(=O)CN1CCCCC1`, the activation is -0.08%.

In the case of `O=S(=O)(c1ccc(SCc2ccccc2)nc1)N1CCCCCC1`, the activation was 3.56%.

Turning to `c1ccc(Nc2nc(-c3ccncc3)cs2)nc1`, the activation was 14.5% (active).

For the molecule `COc1cccc(N2CCN(CC(=O)N(C)Cc3ccc(F)cc3)CC2)c1`, the activation was 2.78%.

Take `COC(=O)c1ccc(CN2C(=O)[C@]3(OCCC=C[C@H]3C)c3c(Br)cccc32)cc1`: the activation is 4.21%.

Turning to `CCn1c(SCC(C)=O)nc2sc3c(c2c1=O)CCCC3`, the activation was -0.6%.

For the molecule `Brc1ccc(C2CC(c3ccccc3)=Nc3ccccc3N2)cc1` (stereo not drawn), the activation is 17.3% (active).

With `CS(=O)(=O)N1CCN(c2cccc(Cl)n2)CC1`, the activation was -0.95%.

Consider `CCOC(=O)C1CCN(C(=O)COC(=O)C2CCN(S(=O)(=O)c3ccc4c(c3)OCCO4)CC2)CC1`, for which the activation is 1.65%.

As for `Fc1ccc2nc(Nc3nc4c(s3)CCCC4)sc2c1`, the activation is 12.8% (active).

Regarding `O=C(NC(=S)Nc1cccc2c(O)cccc12)c1cccc(Br)c1`, the activation was 0.96%.

For the molecule `Cc1ccoc1C(=O)Nc1cccc(Oc2ccccc2)c1`, the activation was 11.7% (active).

Regarding `CCOC(=O)c1c(NC(=S)Nc2ccccc2)sc2c1CCN(C)C2`, the activation is -0.1%.

Consider `CC(=O)c1sc(N)nc1C`, for which the activation is 1.06% and 4.44%.

Take `Oc1cccc2ccc(/C=C/c3ccc(Br)s3)nc12`: the activation is 20.9% (active).

As for `Cc1ccc2oc(C(=O)N3CCN(C)C[C@@H]3C(C)C)c(C)c2c1`, the activation is 2.43%.

As for `CC(C)CC(=O)N/C(N)=N/c1nc2ccccc2s1`, the activation was 9.05%.

For the molecule `Clc1ccc(-n2c(SC/C=C/c3ccccc3)nnc2-c2ccco2)cc1`, the activation is -0.13%.

Take `C#CCN(C[C@@H]1[C@@H](OC(=O)NC2CC2)[C@@H](OC(=O)NC2CC2)Cn2c(=O)ccc(=O)n21)S(=O)(=O)c1ccc(C)cc1`: the activation is -1.94%.

On to `Cc1cccc(NC(=O)C[C@H]2CC[C@H]3[C@@H](COc4ccc(NC(=O)Nc5ccccc5)cc4C(=O)N3C)O2)c1`, for which the activation was -1.77%.

On to `O=C(/C=C/c1ccc2c(c1)OCCO2)c1ccc(O)cc1`, for which the activation is 11.8% (active).

Regarding `C/C(=N/NC(=O)c1ccc(Br)o1)c1ccc(C)o1`, the activation is 11.9% (active).

Turning to `CC(=O)N1CC2(C)CN(C(C)=O)CC(C)(C1)C2=O`, the activation was 1.11%.

For `c1ccc(-c2csc(N3CCc4ccccc4C3)n2)cc1`, the activation was 4.55%.

Regarding `O=[N+]([O-])c1cc2ccccc2nc1-c1ccccc1`, the activation is 4.98%.

Consider `COc1ccc(CNC(=O)COC(=O)c2sccc2C)cc1OC`, for which the activation is 0.76%.

Regarding `CCc1nonc1NC(=O)c1oc2ccc(Cl)cc2c1C`, the activation is 3.2%.

Regarding `c1cncc(CNc2ccnc(-c3ccc4c(c3)OCO4)n2)c1`, the activation was 8.09%.

With `Cc1ccc2c(c1)N(CC(=O)N1CCC(C)CC1)C(=O)c1cccnc1O2`, the activation was -1.52%.

Consider `Cc1nn(C(=O)c2ccoc2C)c(N)c1-c1ccccc1`, for which the activation was 12.5% (active).

As to `C=CCN1C(=O)[C@@H](CC(=O)N2CCN(C(=O)OCC)CC2)[C@]2(C(=O)OCC)CCCCC/C=C/12`, the activation was -0.26%.

`O=C(Nc1cccc(C(=O)O)c1)/C(=C\c1ccccc1)NC(=O)c1ccc(Br)o1`: the activation is 1.1%.

With `CC(CO)N1CCS(=O)(=O)CC1` (stereo not drawn), the activation is 0.38%.

For the molecule `O=C(Nc1cccc(F)c1)NC1CCCc2ccccc21` (stereo not drawn), the activation is -1.37%.

For the molecule `Cc1cccc(NC(=O)N(Cc2cc3cc(C)cc(C)c3[nH]c2=O)CC2COCCO2)c1` (stereo not drawn), the activation is 11.3% (active).

For `OCC[C@H]1C[C@@H](O)[C@H](O)[C@]2(OCCCc3ccccc32)O1`, the activation is -1.3%.

Take `O=C(Nc1ccccc1)Nc1nnc(COc2ccccc2F)s1`: the activation is -2.63%.

Regarding `COc1ccc(-c2c(NC(=O)c3ccco3)oc3ccc(Cl)cc3c2=O)cc1`, the activation is 0.05%.

On to `COc1ccc(S(=O)(=O)Nc2ccc3c(c2)C(=O)N([C@H](C)CO)C[C@H](C)[C@@H](CN(C)C)OCCCC[C@H](C)O3)cc1`, for which the activation was -1.86%.

Turning to `C#CCCN([C@H](C(=O)OC)C(C)C)S(=O)(=O)c1ccc(F)cc1Br`, the activation is 2.22%.

In the case of `CC(C)(C)C(=O)Nc1ccc(-c2cn3cccnc3n2)cc1`, the activation is 8.9%.

As for `CC(C)(C)C(=O)c1cnc(Nc2ccccc2)s1`, the activation was 15.3% (active).

`COc1ccc(C(=O)Nc2ccc(-n3nncc3C(C)(C)C)cc2)cc1`: the activation was -2.44%.

In the case of `Nc1nc(SCC(=O)Nc2ccc(Cl)c([N+](=O)[O-])c2)n[nH]1`, the activation is -3.01%.

In the case of `Cc1nn(-c2ccccc2)c2c1C(c1cccc([N+](=O)[O-])c1)N(c1ccccc1)C(=O)N2` (stereo not drawn), the activation was 2.5%.

For the molecule `CCOC(=O)N1CCN(C(=O)C[C@H]2C[C@@]3(C(=O)OC)C(=C[C@H](C(C)(C)C)O[C@@H]3C)N(Cc3ccc(Cl)cc3Cl)C2=O)CC1`, the activation is 0%.

With `COc1ccc2[nH]c(=O)c(CN(CC3CCCO3)C(=O)Nc3ccccc3)cc2c1` (stereo not drawn), the activation is -1.35%.

Regarding `CN(Cc1c(F)cccc1Cl)C(=O)CNC(=O)c1ccc2c(c1)OCO2`, the activation was 7.57%.

Turning to `Cc1ccc(C(=O)C(=S)N2CCOCC2)cc1`, the activation is 3.06%.

Consider `C[C@@H]1CN([C@H](C)CO)C(=O)CCCn2cc(nn2)CO[C@H]1CN(C)C(=O)Nc1ccc(N2CCCCC2)cc1`, for which the activation was 5.88%.

For the molecule `O=S(=O)(c1cccs1)N1CCCc2nc(-c3ccc(Br)cc3)ccc21`, the activation is -0.93%.

For `COc1ccccc1-c1cc(C(=O)N2CCCCC2)no1`, the activation was 11.7% (active).

`CCN1C(=O)N[C@@H]2C[C@H](C(=O)N3CCCC3)[C@H](C)[C@H](c3ccccc3)C[C@@H]21`: the activation is 5.37%.

With `CN1CCN(/N=C/c2ccc(-c3ccc([N+](=O)[O-])cc3)o2)CC1`, the activation was 10.5% (active).

As for `Cc1cc(F)ccc1N1CCC(N2CCN(C)C(CCO)C2)CC1` (stereo not drawn), the activation is 1.51%.

On to `C/C(=N\NC(=O)c1ccoc1C)c1ccccc1O`, for which the activation is 11.5% (active).

As to `Cc1c[nH]c2cccc(-c3ccc(Cl)cc3)c12`, the activation is 5.56%.

Consider `Cc1ccc(C)c(NC(=O)CCC(=O)N/N=C2/CC(=O)CC(C)(C)C2)c1`, for which the activation is -0.63%.
